Source: PubChem BioAssay (National Center for Advancing Translational Sciences (NCATS))
Only a selection was taken, and hits are over-represented in it overall.
Methyltransferases = Primary Screen for Target Class Profiling of Small Molecule Inhibitors of Methyltransferases; purified enzyme, MTase-Glo SAH luminescence; stronger effect = lower value; calls only at 40 µM; 3.9% of 25,000 active; call rule not given here
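Each enzyme was assayed with SAM and its substrate. SAH formation detected by MTase-Glo luminescence; single-point 40 uM screen[…].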
An asterisk follows results filed as active; i = inactive; + = active, no number; ! = not confirmed by another sample. On the % scale 0 is the no-effect control and ±100 the full control effect.

SMILES | Methyltransferases
O=C(N[C@H](c1ccccc1)C1CC(O)C1)c1ccc(-n2cccn2)cc1 (some centres not stated) | i
Clc1ncoc1-c1c[nH]c2ccccc12 | i
Cc1ccc(C)c(C(=O)Cn2nc3n(Cc4ccccc4)c(=O)c4ccccc4n3c2=O)c1 | i
CNC(=O)c1cc(Oc2ccc3nc(N[C@@H]4CCCC[C@H]4O)sc3c2)ccn1 | i
CC1=CC(=O)CC(C)(C)[C@@]1(O)/C=C/C(C)O[C@@H]1O[C@H](CO)[C@@H](O)[C@H](O)[C@H]1O (some centres not stated) | i
COc1cnc(-c2ccc(Cn3c(CC(C)(C)C(=O)O)c(SC(C)(C)C)c4cc(OC[C@@H]5Cc6ccccc6N5C(C)=O)ccc43)cc2)nc1 | +
CCc1ccc(CN2C(=O)c3cc4ccccc4n3CC2(C)C(=O)NCc2ccccc2)cc1 (configuration not stated) | i
CC1(C(=O)NCC2CCCO2)Cn2c(cc3ccccc32)C(=O)N1Cc1cccc(Cl)c1 (configuration not stated) | i
CC(=O)Nc1ccc(CN2CCC3(C2)C(=O)N(C)c2ccccc23)cc1 (configuration not stated) | i
C[C@]1(OC(=O)/C=C\c2ccc(O)cc2)C[C@@H](O)[C@]2(O)C=CO[C@@H](O[C@@H]3O[C@H](CO)[C@@H](O)[C@H](O)[C@H]3O)C12 (some centres not stated) | i
C=C[C@H]1[C@H](O[C@@H]2O[C@H](CO)[C@@H](O)[C@H](O)[C@H]2O)OC=C(C(=O)OC)[C@H]1CCOC(=O)c1cc(O)c(O)c(O)c1 | +
COc1ccc(OC)c(CCNC(=O)CCc2nnc3n(Cc4ccc(Cl)cc4)c(=O)c4ccccc4n23)c1 | i
O=C(Cn1ccc2cc(S(=O)(=O)N3CCCCC3)ccc21)NC1CCCc2ccccc21 (configuration not stated) | i
Cc1ccc(NC(=O)CSc2nnc3n(Cc4ccc(F)cc4)c(=O)c4ccccc4n23)cc1C | i
Cc1ccc(N(C)S(=O)(=O)c2ccc3c(c2)NC(=O)CC(=O)N3)cc1 | i
CCS(=O)(=O)N1CCN(c2ccc(Nc3ncc(C(N)=O)c(NC4CC4)n3)cc2)CC1 | +
CC(C)CNC(=O)c1ccc2c(=O)n(C)c3nn(Cc4cccc(Cl)c4)c(=O)n3c2c1 | i
c1ccc(Cn2c(-c3ccc(OCC(C4CCNCC4)n4c(-c5ccccc5)nc5ccccc54)cc3)nc3ccccc32)cc1 (configuration not stated) | +
O=C(CCc1nnc2n(Cc3ccc(F)cc3)c(=O)c3ccccc3n12)NCCN1CCOCC1 | i
COc1ccccc1CNC(=O)C1(C)Cn2cnc(C(=O)NCc3ccccc3Cl)c2C(=O)N1C1CC1 (configuration not stated) | i
C=C1C(=O)O[C@@H]2/C=C(\CO)CC/C=C(/C=O)C[C@@H](O)[C@@H]12 | +
COC(=O)c1cc2n(n1)CC(C)(C(=O)NC1CCCCCC1)N(c1cccc(F)c1)C2=O (configuration not stated) | i
COC(=O)C1=CO[C@@H](O[C@@H]2O[C@H](CO)[C@@H](O)[C@H](O)[C@H]2O)[C@@H]2C(CO)=CC[C@H]12 | i
OC[C@H]1O[C@@H](OC[C@H]2O[C@@H](OCc3ccccc3)[C@H](O)[C@@H](O)[C@@H]2O)[C@H](O)[C@@H](O)[C@@H]1O | i
COC(=O)c1ncn2c1C(=O)N(CCc1ccccc1)C(C)(C(=O)NC1CCCC1)C2 (configuration not stated) | i
SMILES | Methyltransferases
CCOC(=O)c1cc2n(n1)CC(C)(C(=O)NCc1ccc(F)cc1)N(c1ccc(C)cc1C)C2=O (configuration not stated) | i
Cc1cccc(CNC(=O)C2(C)Cn3cnc(C(=O)NC4CC4)c3C(=O)N2C2CC2)c1 (configuration not stated) | i
Cn1cc(-c2ccc3ncc(Cc4ccc5ncccc5c4)n3n2)cn1 | i
CC(C)Cn1c(=O)c2ccc(C(=O)NC(C)C)cc2n2c(=O)n(Cc3c(F)cccc3Cl)nc12 | i
CCC(C)NC(=O)CCn1ccc2cc(S(=O)(=O)N3CCCCC3)ccc21 (configuration not stated) | i
Cc1ccc(Cn2c(=O)c3ccc(C(=O)NC(C)C)cc3n3c(=O)n(CC(=O)NC(C)(C)C)nc23)cc1 | i
CC1(C(=O)NC2CCCCCC2)Cn2nc(-c3ccco3)cc2C(=O)N1CCCc1ccccc1 (configuration not stated) | i
O=C(Cn1ccc2cc(S(=O)(=O)N3CCCCC3)ccc21)N1CCOCC1 | i
O=C(c1cnccn1)N1CCC(c2nc(C3CC3)no2)C1 (configuration not stated) | i
O=c1c2ccccc2n2c(-c3cc(Br)cs3)nnc2n1CCc1ccccc1 | i
CN(C)CC[C@H](CSc1ccccc1)Nc1ccc(S(=O)(=O)NC(=O)c2ccc(N3CCN(Cc4ccccc4-c4ccc(Cl)cc4)CC3)cc2)cc1[N+](=O)[O-] | +
O=[N+]([O-])c1cc(S(=O)(=O)Nc2ccc(O)c3ccccc23)ccc1Cl | +
Cc1ccc2c(c1)c1c(n2CCc2ccc(C)nc2)CCN(C)C1 | +
CNC(=O)c1cc(C2CC2)nc2onc(C3CCCN3C(=O)Cc3ccccn3)c12 (configuration not stated) | i
CCCn1c(=O)c2ccc(Cl)cc2n2c(=O)n(CC(=O)Nc3ccc(Cl)cc3)nc12 | i
CCCn1c(=O)c2ccc(C(=O)NC(C)C)cc2n2c(SCC(=O)NC3CCCC3)nnc12 | i
COc1ccc2cc3n(c2c1)CC(C)(C(=O)NCC1CCCO1)N(CCc1ccc(Cl)cc1)C3=O (configuration not stated) | i
Cc1ccc(NC(=O)CSc2nnc3n(CCC(C)C)c(=O)c4ccccc4n23)cc1 | i
CC/C(=C(\c1ccc(O)cc1)c1ccc(OCCNC)cc1)c1ccccc1 | i
CC1=CC(=O)C2C(C)(C)CCC[C@]2(C)[C@H]1CC[C@H](C)CC(=O)O (some centres not stated) | i
CCC(C)NC(=O)c1ccc2c(=O)n(CCC(C)C)c3nn(Cc4ccccc4C)c(=O)n3c2c1 (configuration not stated) | i
CCOc1ccc(C(=O)Cn2nc3n(CCC(C)C)c(=O)c4ccc(C(=O)NC(C)C)cc4n3c2=O)cc1 | i
O=C(O)CC(CCc1ccccc1)OC1OC(CO)C(O)C(O)C1O (configuration not stated) | +
C[C@@H]1O[C@@H](O[C@@H]2[C@@H](O)[C@H](O[C@H]3[C@H](O[C@H]4CC[C@@]5(C)C(CC[C@]6(C)C5CC=C5[C@@H]7CC(C)(C)CC[C@]7(C(=O)O[C@@H]7O[C@H](CO)[C@@H](O)[C@H](O)[C@H]7O)CC[C@]56C)C4(C)C)O[C@H](C(=O)O)[C@@H](O)[C@@H]3O)OC[C@H]2O)[C@H](O)[C@H](O)[C@H]1O (some centres not stated) | i
CC(C)CCn1c(=O)c2ccc(C(=O)NCC(C)C)cc2n2c(=O)n(Cc3ccc(Cl)cc3)nc12 | i
SMILES | Methyltransferases
CCCCCNC(=O)c1ccc2c(=O)nc3c(-c4ccc(OC)cc4)n[nH]n3c2c1 | i
CCCCNc1ncc2c(-c3ccc(CN4CCN(C)CC4)cc3)cn(C3CCC(O)CC3)c2n1 (configuration not stated) | i
CC1(C)CC[C@]2(C(=O)O[C@@H]3O[C@H](CO)[C@@H](O)[C@H](O)[C@H]3O)CC[C@]3(C)C(=CCC4[C@@]5(C)C[C@H](O)[C@H](O[C@@H]6OC[C@@H](O)[C@H](O)[C@H]6O)[C@@](C)(CO)C5CC[C@]43C)C2C1 (some centres not stated) | i
CCCn1c(=O)c2ccccc2n2c(SCC(=O)Nc3ccc(C)cc3)nnc12 | i
C[C@]12C[C@@H](O)[C@@H]3C[C@@]1(O[C@@H]1O[C@H](CO)[C@@H](O)[C@H](O)[C@H]1O)[C@]3(COC(=O)c1ccccc1)C(=O)O2 | +
Cc1cc(C)cc(N2C(=O)CSc3c(c4ccccc4n3C)C2C(=O)NCc2ccc(F)cc2)c1 (configuration not stated) | i
CCn1cc(CNc2ccc(-c3ccccc3OC)nn2)cn1 | i
Cc1cc2c(cc3n2CC(C)(C(=O)NC2CCCCCC2)N(Cc2ccccc2)C3=O)o1 (configuration not stated) | i
O=C(NC1CCCCC1)c1ccc2c(=O)nc3c(-c4ccccc4)n[nH]n3c2c1 | i
CCN1C(=O)c2cc(C(=O)NCc3ccc4c(c3)OCO4)nn2CC1(C)C(=O)NC1CCCC1 (configuration not stated) | i
Cc1nc(C#Cc2ccnc(Cl)c2)c(C)n1-c1ccc(F)cc1 | +
CC(N)(C(=O)O)c1ccc(C(=O)O)cc1 (configuration not stated) | i
